Values joined by “and” are separate entries in the source; they are usually repeats but may differ in a detail not shown here. Equal entries are not always repeated. Records with an inconclusive call do not appear. Active and inactive are the calls of the source. Unless noted, calls follow the shape of the dose curve; as a rule, active = well fitted curve in the direction sought with a large enough effect in the repeat runs; inconclusive = weak or mixed curves; inactive = no such curve, though single readings can be large; an effect the other way counts as inactive or inconclusive.

Experiment [1] is described as follows: qHTS assay for small molecule agonists of the p53 signaling pathway (AID 651631; calls by dose curve; also: nearly all actives have a fitted effect of over 15% in size; also: potency is read from the fitted curve at half-maximal effect). In outline: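 Testing took place in human colorectal HCT-116 cells with stable p53RE-driven beta-lactamase. After 16 h of compound exposure at 37 °C, a FRET substrate was added and fluorescence recorded 2 h later.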
Experiment [2] is described as follows: qHTS assay for small molecules that induce genotoxicity in human embryonic kidney cells expressing luciferase-tagged ATAD5 (AID 651632). Also: nearly all actives have a fitted effect of over 15% in size. Also: potency is read from the fitted curve at half-maximal effect. An outline of the steps:
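Genotoxicity read-out via ATAD5-luciferase: HEK293T cells, 16 hr compound incubation at 37C, Amplite detection.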
On the technique in general: In qHTS, concentration-response curves come from the screen itself.

Experiment [3] in a line: qHTS assay for small molecule agonists of the p53 signaling pathway - cell viability (AID 651633; calls by dose curve; also: series mostly up to about 83 µM; nearly all actives have a fitted effect of over 30% in size). In outline:
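p53RE-bla cells, seeded at 4,000 per well and rested 5 h at 37 C/5% CO2, received compounds in DMSO for 16 h at 37 C. CellTiter-Glo was then added, and luminescence was read after 30 min at room temperature to gauge cytotoxicity.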

The nature of experiment [4]: qHTS assay for small molecules that induce genotoxicity in human embryonic kidney cells expressing luciferase-tagged ATAD5 - cell viability (AID 651634; calls by dose curve; also: nearly all actives have a fitted effect of over 25% in size; also: potency is read from the fitted curve at half-maximal effect). In outline:
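Live-cell protease activity (CellTiter-Fluor, fluorescence) indicates viability. HEK293T cells with luciferase-tagged ATAD5; 15.5 hr compound treatment at 37C.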

The nature of experiment [5]: qHTS assay for small molecule disruptors of the mitochondrial membrane potential - cell viability (AID 720634; calls by dose curve;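 also: human HepG2 liver cancer cells; series mostly up to about 83 µM; nearly all actives have a fitted effect of over 20% in size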). An outline of the steps: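 Human hepatoma HepG2 cells were treated for 1 hr with test chemicals, then given m-MPI dye and CellTiter-Glo. Cell viability reflects luminescence proportional to cellular ATP.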
A short description of experiment [6]: qHTS assay to test for compound auto fluorescence at 535 nm (green) in HepG2 cells (AID 720675).
Experiment [7] in a line: qHTS assay to test for compound auto fluorescence at 460 nm (blue) in HEK293 cells (AID 720678). An outline of the steps: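 Cells were seeded and left to adhere for 4-5 hr at 37C. Compounds were then pin-transferred. After an overnight incubation at 37C under 5% CO2, intrinsic fluorescence at 405/460 nm was measured and referenced to triamterene.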
The nature of experiment [8]: qHTS assay to test for compound auto fluorescence at 590 nm (red) in HEK293 cells (AID 720679). In outline: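 Each well held 2,000 HEK293 cells in medium containing 10% dialyzed FBS. Following 4-5 hr attachment at 37C, 23 nL test compound or DMSO was added; plates sat overnight, and red fluorescence (540/590nm) was recorded.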
Experiment [9] is described as follows: qHTS assay to test for compound auto fluorescence at 460 nm (blue) in HEK293 cell free culture (AID 720681). An outline of the steps: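 Test compounds were pinned into cell-free culture medium (DMEM with 10% FBS) and fluorescence was read directly at Ex/Em 405/460 nm. Signals were expressed as fluorescence equivalents of triamterene, with DMSO vehicle as control.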

Experiment [10] is described as follows: qHTS assay to test for compound auto fluorescence at 535 nm (green) in HEK293 cell free culture (AID 720682). In outline: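 DMEM + 10% FBS, cell-free; cpd or DMSO pinned in; Ex485/Em535 read; output as fluorescein-equivalent signal.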
The nature of experiment [11]: qHTS assay to test for compound auto fluorescence at 590 nm (red) in HepG2 cell free culture (AID 720684). An outline of the steps: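 Measured in medium alone (MEM containing 10% FBS) following pintool addition of compound; emission at 590 nm with 540 nm excitation, referenced to Rose Bengal sodium.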
The nature of experiment [12]: qHTS assay to test for compound auto fluorescence at 460 nm (blue) in HepG2 cell free culture (AID 720685). In outline: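 Compound (23 nL) or DMSO pinned into cell-free MEM with 10% FBS; blue fluorescence read at 405/460 nm excitation/emission, expressed as auto-fluorescence equivalency to triamterene.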
Experiment [13] is described as follows: qHTS assay to test for compound auto fluorescence at 535 nm (green) in HepG2 cell free culture (AID 720686).
The nature of experiment [14]: qHTS assay to test for compound auto fluorescence at 460 nm (blue) in HepG2 cells (AID 720687). In outline: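 Cells (2,000/well in MEM with 10% FBS) attached overnight at 37 C, then were exposed to compound or DMSO for 1 hr at 37 C, 5% CO2. Fluorescence read at Ex/Em 405/460 nm, expressed as triamterene-equivalent signal.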
For experiment [15], the target named is Glucocorticoid receptor (Homo sapiens) (UniProt P04150). Put plainly: qHTS assay to identify small molecule agonists of the glucocorticoid receptor (GR) signaling pathway (AID 720691; active = well fitted activation curve with a large enough effect in the signal ratio in the repeat runs, not every such curve was filed as active; the % refers to the signal ratio). An outline of the steps:
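Beta-lactamase reporter activity, read as fluorescence intensity, was measured in GR-bla HeLa cells exposed to compounds for 18 h at 37 C and then loaded with LiveBLAzer B/G FRET substrate for 2 h at room temperature.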

The target is the same in experiment [16]. Put plainly: qHTS assay to identify small molecule antagonists of the glucocorticoid receptor (GR) signaling pathway (AID 720692; active = well fitted inhibition curve with a large enough effect in the signal ratio in the repeat runs, not every such curve was filed as active; the % refers to the signal ratio; also: potency is read from the fitted curve at half-maximal effect). In outline:
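Fluorescence from cleaved LiveBLAzer B/G FRET substrate reports GRE-driven beta-lactamase in HeLa cells; compounds are tested against 5 nM dexamethasone (final) over 18 h at 37 C, substrate incubation 2 h at room temperature.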

The nature of experiment [17]: qHTS assay for small molecule disruptors of the mitochondrial membrane potential (AID 720635). Also: potency is read from the fitted curve at half-maximal effect. In outline:
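HepG2 cells (2,000/well) attached overnight at 37C, then took compound for 1 hr at 37C, 5% CO2. Mito-MPS dye was added for 30 min; fluorescence was read at 490/535 nm (monomers) and 540/590 nm (aggregates).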

Experiment [18] in a line: qHTS assay to test for compound auto fluorescence at 590 nm (red) in HepG2 cells (AID 720674). In outline: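 Intrinsic compound fluorescence in the red window (Ex/Em 540/590 nm) is measured in attached HepG2 cells exposed for 1 hr, DMSO vehicle as baseline, benchmarked to Rose Bengal sodium.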
A short description of experiment [19]: qHTS assay to test for compound auto fluorescence at 535 nm (green) in HEK293 cells (AID 720680).
Experiment [20] is described as follows: qHTS assay to test for compound auto fluorescence at 590 nm (red) in HEK293 cell free culture (AID 720683). In outline: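 Tox21 10K library compounds were pinned into cell-free DMEM with 10% FBS and fluorescence was read at excitation 540 nm. Activity is expressed as Rose Bengal sodium equivalency.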

Chain of Glucocorticoid receptor (Homo sapiens) (P04150 whole entry, looked up): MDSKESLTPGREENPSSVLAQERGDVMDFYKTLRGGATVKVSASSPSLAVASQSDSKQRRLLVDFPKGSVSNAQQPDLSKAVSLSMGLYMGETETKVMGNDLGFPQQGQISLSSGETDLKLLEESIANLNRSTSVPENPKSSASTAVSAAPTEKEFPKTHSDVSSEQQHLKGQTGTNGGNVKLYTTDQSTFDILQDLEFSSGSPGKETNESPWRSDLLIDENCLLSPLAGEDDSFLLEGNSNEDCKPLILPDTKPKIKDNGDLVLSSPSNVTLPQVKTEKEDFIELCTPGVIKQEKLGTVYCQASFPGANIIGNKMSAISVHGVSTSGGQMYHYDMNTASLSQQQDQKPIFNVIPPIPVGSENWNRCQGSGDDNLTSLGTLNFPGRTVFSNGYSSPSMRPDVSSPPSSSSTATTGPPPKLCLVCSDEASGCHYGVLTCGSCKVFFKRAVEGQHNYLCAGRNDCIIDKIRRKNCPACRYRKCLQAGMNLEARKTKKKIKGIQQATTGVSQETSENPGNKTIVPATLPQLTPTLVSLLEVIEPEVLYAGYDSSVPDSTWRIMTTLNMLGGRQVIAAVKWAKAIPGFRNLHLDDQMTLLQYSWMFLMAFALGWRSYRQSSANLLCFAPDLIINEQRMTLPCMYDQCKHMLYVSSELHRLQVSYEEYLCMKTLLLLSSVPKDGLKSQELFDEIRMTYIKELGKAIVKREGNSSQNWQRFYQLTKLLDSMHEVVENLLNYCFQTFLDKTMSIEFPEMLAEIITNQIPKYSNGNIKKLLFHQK

In the case of `CC[C@H]1CN2CCc3cc(OC)c(OC)cc3[C@@H]2C[C@@H]1C[C@H]1NCCc2cc(OC)c(OC)cc21`, the Potency was 38.7 nM (active) in experiment [1]; 168 nM (active) and 194 nM (active) in [4]; 1510 nM (active) in experiment [16]. The Potency entry in [2], in experiment [3], in [5], in experiment [6], in [7] and in experiment [9] was “inactive” each time. The Potency entry in experiment [10], in experiment [12], in experiment [13], in experiment [14] and in experiment [15] was “inactive” each time. Besides, the outcome in [8] and in experiment [11] was inactive.

Turning to `Nc1nc2ccccc2[nH]1`, the Potency entry in [1], in experiment [2], in experiment [3], in experiment [4], in [5] and in experiment [17] was “inactive” each time. Besides, the Potency result in experiment [6], in [7], in [19], in experiment [9], in experiment [10] and in experiment [12] was “inactive” throughout. Moreover, the Potency entry in experiment [13], in [14], in [15] and in experiment [16] was “inactive” throughout. The call in experiment [18], in experiment [8] and in experiment [11] was inactive.

On to `C=CS(=O)(=O)O`, for which the Potency result in experiment [1], in experiment [2], in experiment [3], in experiment [5], in [6] and in experiment [7] was “inactive” throughout. The Potency result in [19], in experiment [9], in experiment [10], in experiment [12], in [13] and in experiment [14] was “inactive” throughout. The Potency entry in [15] and in experiment [16] was “inactive” each time. Moreover, the compound was called inactive in experiment [18], in experiment [8] and in [11].

Regarding `Cc1cc(C2(c3cc(C)c(O)cc3C)OS(=O)(=O)c3ccccc32)c(C)cc1O`, the Potency entry in [1], in experiment [2], in experiment [3], in experiment [5], in experiment [6] and in [7] was “inactive” each time. The Potency result in experiment [19], in experiment [10], in experiment [12], in experiment [13], in experiment [14] and in experiment [15] was “inactive” each time. Besides, the compound was classed as inactive in [8] and in [11].

Consider `C/C=C/c1ccc(OCC)c(O)c1`, for which the Potency result in [1], in experiment [2], in [3], in [5], in experiment [6] and in experiment [7] was “inactive” in each case. Also, the Potency entry in [19], in [9], in [10], in experiment [12], in experiment [13] and in experiment [14] was “inactive” in each case. Further, the Potency result in [15] and in experiment [16] was “inactive” in each case. The Potency in experiment [17] is 48.6 µM (active). Further, the outcome in [18], in experiment [8], in experiment [20] and in experiment [11] was inactive.

For `CC[C@]1(O)C[C@@H]2CN(CCc3c([nH]c4ccccc34)[C@@](C(=O)OC)(c3cc4c(cc3OC)N(C)[C@H]3[C@@](O)(C(=O)OC)[C@H](OC(C)=O)[C@]5(CC)C=CCN6CC[C@]43[C@@H]65)C2)C1`, the Potency is 42.2 nM (active) in experiment [1]; 1.19 µM (active) and 266 nM (active) in experiment [2]; 133 nM (active) and 168 nM (active) in experiment [4]; 1.88 µM (active) and 944 nM (active) in experiment [17]. For the same compound, the Potency entry in [5], in experiment [6], in experiment [7], in experiment [19], in experiment [10] and in [12] was “inactive” each time. The Potency entry in experiment [13], in experiment [14] and in experiment [15] was “inactive” throughout. Moreover, the call in [18], in [8], in experiment [20] and in experiment [11] was inactive.

For `CC(C)CCOC(=O)c1ccc(N(C)C)cc1`, the Potency result in [1], in experiment [4], in [6], in experiment [7], in [19] and in experiment [9] was “inactive” throughout. For the same compound, the Potency entry in experiment [10], in experiment [12], in experiment [13] and in experiment [14] was “inactive” in each case. Also, the Potency in experiment [2] is 13.3 µM (active). Moreover, the result in experiment [18], in experiment [8], in experiment [20] and in experiment [11] was inactive.

The values above are taken from PubChem BioAssay (Tox21).
